Assays:
Test in all cases: PBM binding z-score (relative to random genomic background probes); higher = stronger binding; sequences stand for … in GC…GCGATTGACAGCGTAGAATGAAGG
[1] = tested on: FXR:RXRa (NR concentration 270 nM, RXRa partner concentration 90 nM)
Summary of the method: (§1)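 Binding z-scores take random background probes as their reference. They come from custom Agilent 4×180K protein-binding microarrays incubated 1 h with ligand-free nuclear receptor dimers, with antibodies against each partner (one per run) detecting binding. Scanned fluorescence was regression-normalized.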

[2] = tested on: LXRa:RXRa (NR concentration 270 nM, RXRa partner concentration 90 nM)
Summary of the method: as §1

[3] = tested on: LXRa homodimer (NR concentration 270 nM)
Summary of the method: as §1

[4] = tested on: LXRb:RXRa (NR concentration 270 nM, RXRa partner concentration 90 nM)
Summary of the method: as §1

[5] = tested on: LXRb homodimer (NR concentration 270 nM)
Summary of the method: as §1

[6] = tested on: PPARa:RXRa (NR concentration 270 nM, RXRa partner concentration 90 nM)
Summary of the method: as §1

[7] = tested on: PPARg:RXRa (NR concentration 180 nM, RXRa partner concentration 90 nM)
Summary of the method: as §1

[8] = tested on: PPARg:RXRa 270nM:90nM, anti-RXR (NR concentration 270 nM, RXRa partner concentration 90 nM)
Summary of the method: as §1

[9] = tested on: PPARg:RXRa 30nM:10nM, anti-RXR (NR concentration 30 nM, RXRa partner concentration 10 nM)
Summary of the method: as §1

[10] = tested on: PPARg:RXRa 90nM:30nM, anti-RXR (NR concentration 90 nM, RXRa partner concentration 30 nM)
Summary of the method: as §1

Sequence	PBM binding z-score [1]	PBM binding z-score [2]	PBM binding z-score [3]	PBM binding z-score [4]	PBM binding z-score [5]	PBM binding z-score [6]	PBM binding z-score [7]	PBM binding z-score [8]	PBM binding z-score [9]	PBM binding z-score [10]
ACTAGCAGGCGAAGTTTGGGTCACTCAAACAAAG	-0.1	-0.222	-0.509	0.307	-0.961	1.22	-0.19	0.0876	-0.449	-0.106
CCTAGTTGGTCAGGAGGTCACACTCCGGATATGA	3.59	3.48	2.22	3.31	0.86	3.98	3.28	4.03	1.65	3.38
AGAATGAGGTTACCAAAGATCAGGGGAACGCTTG	1.87	6	-0.402	3.15	-0.39	3.44	2.74	2.72	1.04	2
CCGACTGGGGCAAAGGTTTCCATACTCAGTACGA	-0.478	-0.199	-0.443	0.175	-1.02	3.35	8.18	7.78	8.2	9.01
GCAGTCAGGTGAAACGCAGGTAACTCAGGGTGGC	0.205	-0.0689	-0.816	-0.344	-1.08	0.614	0.152	0.222	-0.525	0.166
CCTAGCAGGCCAGTCTGGGTCACTCAAGGCTTGA	0.876	0.686	-0.81	0.487	-1.44	2.13	-0.179	0.439	-1.1	0.0493
AGAATGAGGTTACCAAAGATCAGGGAAACGCTTG	1.86	6.59	-0.00475	3.1	-0.712	3.65	3	3.03	0.954	2.22
GCTTGTATATCAAGGTTAAGAAAGACTAAGCTAA	0.268	1.1	-0.0678	0.659	-0.396	1.19	0.639	0.798	0.189	0.527
TCATATAGGTAAACAGATGAAAGTCCGTAAGTTA	1.23	0.739	0.342	0.86	-0.0548	1.14	1.36	2.08	3.81	3.18
TCTGCTAGGTCAACGATAGTCAGCTAATCTGCTA	3.23	2.35	-0.23	1.4	-0.0504	3.14	2.53	3.15	1.95	2.82
CCTACTGGGCCAAAAAGGTCATGGATGCCGATAA	3.67	4.35	2.1	4.13	-0.189	5.2	4.16	4.82	1.68	3.88
TCTAGCAGGCCAGAGGGTCACTCTAGAGGTACGG	0.795	0.863	-0.632	1.02	-1.09	2.13	1.45	2.77	2.29	2.45

Reference: the supplement of paper PMC6555819
